For part of these data: Measured potencies and affinities stand elsewhere.
Tests used:
Design in all cases: scale not given: direction of the effect not stated beside the values
[1] = target: Protein translocase subunit SecA (Escherichia coli (strain K12)) (UniProt P10408); test: Assay to Identify E. coli SecA ATPase Inhibitors; type: functional; details: 30 µM
[2] = target: T1, Ubiquitin-activating enzyme e1, putative (Leishmania donovani (strain BPK282A1)) (UniProt E9BSI1); test: Leishmania donovani Ubiquitin Activating Enzyme (LdE1); type: functional; details: 30 µM
T1 sequence (whole entry): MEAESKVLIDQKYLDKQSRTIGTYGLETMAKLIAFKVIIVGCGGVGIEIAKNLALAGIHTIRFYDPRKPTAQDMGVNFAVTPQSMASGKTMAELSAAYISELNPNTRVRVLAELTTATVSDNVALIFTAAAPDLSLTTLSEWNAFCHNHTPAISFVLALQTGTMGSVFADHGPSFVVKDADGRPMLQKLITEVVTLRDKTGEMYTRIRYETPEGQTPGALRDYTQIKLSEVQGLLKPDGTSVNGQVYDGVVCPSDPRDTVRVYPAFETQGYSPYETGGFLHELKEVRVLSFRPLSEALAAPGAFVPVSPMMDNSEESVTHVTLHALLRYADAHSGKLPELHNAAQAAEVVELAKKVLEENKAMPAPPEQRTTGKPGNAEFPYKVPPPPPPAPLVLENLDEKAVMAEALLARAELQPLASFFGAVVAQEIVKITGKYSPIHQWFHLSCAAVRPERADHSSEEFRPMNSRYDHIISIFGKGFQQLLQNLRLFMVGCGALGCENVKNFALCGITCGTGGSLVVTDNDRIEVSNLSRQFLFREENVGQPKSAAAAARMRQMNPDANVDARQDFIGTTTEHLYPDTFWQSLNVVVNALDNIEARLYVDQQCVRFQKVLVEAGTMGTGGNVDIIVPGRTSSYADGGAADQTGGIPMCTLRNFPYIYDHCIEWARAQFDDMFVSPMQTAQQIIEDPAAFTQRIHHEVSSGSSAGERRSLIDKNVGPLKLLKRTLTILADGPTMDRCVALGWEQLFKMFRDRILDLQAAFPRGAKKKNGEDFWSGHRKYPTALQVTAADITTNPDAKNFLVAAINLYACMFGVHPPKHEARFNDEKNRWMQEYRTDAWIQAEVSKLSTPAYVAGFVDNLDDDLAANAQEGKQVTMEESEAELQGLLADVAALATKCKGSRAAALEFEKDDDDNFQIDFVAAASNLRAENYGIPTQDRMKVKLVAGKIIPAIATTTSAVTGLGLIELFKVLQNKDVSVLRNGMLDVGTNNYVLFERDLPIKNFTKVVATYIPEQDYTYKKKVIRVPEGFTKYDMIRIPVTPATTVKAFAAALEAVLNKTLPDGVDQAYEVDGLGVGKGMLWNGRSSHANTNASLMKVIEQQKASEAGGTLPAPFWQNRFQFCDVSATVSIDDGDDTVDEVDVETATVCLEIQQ

[3] = target: AMP-activated protein kinase, AMPK (Homo sapiens) (UniProt P54646+O43741+P54619+Q9UGJ0+Q9Y478+Q13131+Q9UGI9); test: AMP-dependent Kinase enzyme assay. An in vitro enzyme assay that detects ADP turnover that is directly proportional to AMPK activity. This uses naive AMPK that is activated during the assay with MK-8722; type: functional; details: 30 µM
[4] = target: Sialic acid-binding Ig-like lectin 9 (Homo sapiens) (UniProt Q9Y336); test: Hs-Siglec9 ALPHAscreen SOP 20170721; details: 10 µM
Trypanosoma cruzi = test: Trypanosoma cruzi phosphomannomutase and mannose-1-phosphate guanylyltransferase assay; type: functional; details: 10 µM
[5] = target: T2, Arginase-2, mitochondrial (Homo sapiens) (UniProt P78540); test: in vitro enzyme assay to detect the production of urea directly proportional to the activity of Arginase II; type: functional; details: 33.3 µM; further: in the data most compounds retested in dose-response had high values
T2 sequence (whole entry): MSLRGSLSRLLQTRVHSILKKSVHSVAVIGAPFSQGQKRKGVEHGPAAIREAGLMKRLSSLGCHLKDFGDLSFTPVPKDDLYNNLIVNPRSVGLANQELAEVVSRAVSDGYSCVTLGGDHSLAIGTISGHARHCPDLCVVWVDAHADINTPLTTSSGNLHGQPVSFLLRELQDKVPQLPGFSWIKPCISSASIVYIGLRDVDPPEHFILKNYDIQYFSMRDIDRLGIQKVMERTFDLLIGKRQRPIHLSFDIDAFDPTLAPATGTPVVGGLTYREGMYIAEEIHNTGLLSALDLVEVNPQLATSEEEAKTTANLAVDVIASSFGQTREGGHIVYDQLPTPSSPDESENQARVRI

[6] = target: T3, Proteasome subunit beta (Trypanosoma cruzi) (UniProt O96673); test: Trypanosoma cruzi proteasome chymotrypsin-like activity (TcProtChymo) assay.; further: in the data most compounds retested in dose-response had high values; type: functional; details: 9.37 µM
T3 sequence (whole entry): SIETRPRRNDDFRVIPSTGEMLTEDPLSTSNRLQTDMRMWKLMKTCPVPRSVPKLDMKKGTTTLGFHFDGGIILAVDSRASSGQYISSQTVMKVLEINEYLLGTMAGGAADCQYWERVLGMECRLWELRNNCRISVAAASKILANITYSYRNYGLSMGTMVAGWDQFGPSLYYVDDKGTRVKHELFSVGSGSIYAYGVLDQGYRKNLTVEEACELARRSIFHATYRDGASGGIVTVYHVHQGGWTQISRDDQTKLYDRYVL

Homo sapiens = organism: Homo sapiens; test: To identify inhibition of the IFN signalling (Jak-Stat) pathway via expression of an eGFP reporter gene under the control of an IFN-stimulated response element (ISRE) containing MxA promoter.; type: functional; details: 30 µM
[7] = target: T4, Tyrosyl-tRNA synthetase, putative (Trypanosoma cruzi (strain CL Brener)) (UniProt Q4DSP6); test: Trypanosoma cruzi tyrosyl tRNA synthetase (TcYRS) _High Tyrosine SOP; type: functional; details: 30 µM; further: in the data most compounds retested in dose-response had high values
T4 sequence (whole entry): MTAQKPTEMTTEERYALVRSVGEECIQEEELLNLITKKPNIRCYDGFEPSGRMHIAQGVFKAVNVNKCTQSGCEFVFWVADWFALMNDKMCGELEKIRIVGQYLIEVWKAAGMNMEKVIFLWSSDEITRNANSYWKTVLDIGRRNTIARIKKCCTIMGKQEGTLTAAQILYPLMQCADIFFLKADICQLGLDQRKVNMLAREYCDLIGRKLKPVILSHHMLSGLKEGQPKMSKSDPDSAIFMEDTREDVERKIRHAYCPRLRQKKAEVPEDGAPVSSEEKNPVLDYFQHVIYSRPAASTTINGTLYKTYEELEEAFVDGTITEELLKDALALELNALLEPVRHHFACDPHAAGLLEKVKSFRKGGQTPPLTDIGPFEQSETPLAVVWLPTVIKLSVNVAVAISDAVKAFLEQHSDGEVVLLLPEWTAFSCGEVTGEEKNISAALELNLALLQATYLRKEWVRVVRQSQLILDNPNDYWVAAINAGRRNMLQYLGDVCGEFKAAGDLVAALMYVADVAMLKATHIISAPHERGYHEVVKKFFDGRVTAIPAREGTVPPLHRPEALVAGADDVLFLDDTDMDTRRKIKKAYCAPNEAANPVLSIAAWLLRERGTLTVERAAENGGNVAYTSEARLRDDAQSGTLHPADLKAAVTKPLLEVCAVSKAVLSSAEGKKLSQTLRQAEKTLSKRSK

[8] = target: T4, Tyrosyl-tRNA synthetase, putative (Trypanosoma cruzi (strain CL Brener)); test: Trypanosoma cruzi tyrosyl tRNA synthetase (TcYRS) SOP; type: functional; details: 30 µM
[9] = target: Chromo domain-containing protein 1 (Saccharomyces cerevisiae (strain ATCC 204508 / S288c) (Baker's yeast)) (UniProt P32657); test: ScCHD-1 Enzyme Inhibition Assay; type: functional; details: 30 µM; further: in the data most compounds retested in dose-response had high values
Chromo domain-containing protein 1 (Saccharomyces cerevisiae (strain ATCC 204508 / S288c) (Baker's yeast)), sequence (P32657 whole entry, the tested form may be a part): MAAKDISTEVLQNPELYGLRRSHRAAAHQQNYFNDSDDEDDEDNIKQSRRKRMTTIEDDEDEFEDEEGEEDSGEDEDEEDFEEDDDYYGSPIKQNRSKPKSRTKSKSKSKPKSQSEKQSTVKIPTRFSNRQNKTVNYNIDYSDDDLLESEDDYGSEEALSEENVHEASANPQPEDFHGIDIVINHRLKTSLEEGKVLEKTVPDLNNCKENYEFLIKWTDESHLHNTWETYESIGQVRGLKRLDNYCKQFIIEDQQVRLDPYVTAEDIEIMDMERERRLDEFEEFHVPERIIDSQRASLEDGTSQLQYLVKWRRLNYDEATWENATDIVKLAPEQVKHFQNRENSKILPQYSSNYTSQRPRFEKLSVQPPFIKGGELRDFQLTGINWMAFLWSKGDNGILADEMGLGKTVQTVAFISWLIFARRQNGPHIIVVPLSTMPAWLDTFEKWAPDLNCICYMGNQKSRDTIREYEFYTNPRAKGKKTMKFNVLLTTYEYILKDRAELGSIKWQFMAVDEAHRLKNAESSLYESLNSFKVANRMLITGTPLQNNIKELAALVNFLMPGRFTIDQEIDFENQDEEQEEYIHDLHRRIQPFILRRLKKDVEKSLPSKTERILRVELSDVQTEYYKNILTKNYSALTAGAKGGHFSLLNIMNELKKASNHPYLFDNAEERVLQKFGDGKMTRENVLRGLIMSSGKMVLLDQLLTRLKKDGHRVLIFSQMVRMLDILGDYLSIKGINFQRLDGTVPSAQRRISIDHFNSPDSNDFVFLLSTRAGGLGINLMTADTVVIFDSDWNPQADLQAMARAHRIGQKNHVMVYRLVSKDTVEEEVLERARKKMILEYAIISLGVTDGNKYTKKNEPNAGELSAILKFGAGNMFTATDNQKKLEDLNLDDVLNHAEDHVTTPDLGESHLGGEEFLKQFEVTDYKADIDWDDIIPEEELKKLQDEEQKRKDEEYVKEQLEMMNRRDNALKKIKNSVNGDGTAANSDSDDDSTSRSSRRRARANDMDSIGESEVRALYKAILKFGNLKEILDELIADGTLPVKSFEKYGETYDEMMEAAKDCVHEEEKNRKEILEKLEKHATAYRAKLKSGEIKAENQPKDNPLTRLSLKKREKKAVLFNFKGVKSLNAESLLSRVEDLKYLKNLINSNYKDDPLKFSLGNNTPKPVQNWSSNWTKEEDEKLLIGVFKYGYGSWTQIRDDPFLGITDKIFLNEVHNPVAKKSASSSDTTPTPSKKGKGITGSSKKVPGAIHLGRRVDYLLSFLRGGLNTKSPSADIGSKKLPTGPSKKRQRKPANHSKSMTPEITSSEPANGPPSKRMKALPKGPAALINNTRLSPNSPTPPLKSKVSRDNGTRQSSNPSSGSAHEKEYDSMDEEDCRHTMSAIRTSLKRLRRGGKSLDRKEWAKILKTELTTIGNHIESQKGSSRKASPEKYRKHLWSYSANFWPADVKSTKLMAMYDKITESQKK

Protein translocase subunit SecA (Escherichia coli (strain K12)), sequence (P10408 whole entry): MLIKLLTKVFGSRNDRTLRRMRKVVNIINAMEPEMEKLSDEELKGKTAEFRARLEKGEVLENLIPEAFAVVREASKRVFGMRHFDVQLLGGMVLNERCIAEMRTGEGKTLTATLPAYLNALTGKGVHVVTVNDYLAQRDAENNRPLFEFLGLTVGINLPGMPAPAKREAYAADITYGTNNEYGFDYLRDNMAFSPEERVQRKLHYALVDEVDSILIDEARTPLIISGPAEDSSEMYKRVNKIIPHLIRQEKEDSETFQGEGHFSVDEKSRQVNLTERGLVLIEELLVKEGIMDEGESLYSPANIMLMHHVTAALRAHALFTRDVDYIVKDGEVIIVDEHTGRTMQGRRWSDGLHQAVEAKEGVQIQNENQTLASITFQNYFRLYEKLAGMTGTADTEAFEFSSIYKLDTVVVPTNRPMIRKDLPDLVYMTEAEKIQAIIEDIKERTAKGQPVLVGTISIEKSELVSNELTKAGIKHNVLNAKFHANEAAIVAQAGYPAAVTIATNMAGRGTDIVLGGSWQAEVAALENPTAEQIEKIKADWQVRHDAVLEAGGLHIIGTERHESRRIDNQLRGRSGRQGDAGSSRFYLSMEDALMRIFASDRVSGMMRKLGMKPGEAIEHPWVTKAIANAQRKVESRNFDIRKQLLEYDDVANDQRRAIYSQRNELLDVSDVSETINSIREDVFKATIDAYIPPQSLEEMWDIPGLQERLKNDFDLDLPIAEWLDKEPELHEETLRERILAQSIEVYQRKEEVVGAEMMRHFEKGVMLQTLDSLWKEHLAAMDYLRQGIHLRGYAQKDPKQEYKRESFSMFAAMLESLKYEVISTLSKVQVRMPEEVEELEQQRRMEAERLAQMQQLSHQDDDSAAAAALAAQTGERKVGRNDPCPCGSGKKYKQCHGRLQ
Sialic acid-binding Ig-like lectin 9 (Homo sapiens), sequence (Q9Y336 whole entry): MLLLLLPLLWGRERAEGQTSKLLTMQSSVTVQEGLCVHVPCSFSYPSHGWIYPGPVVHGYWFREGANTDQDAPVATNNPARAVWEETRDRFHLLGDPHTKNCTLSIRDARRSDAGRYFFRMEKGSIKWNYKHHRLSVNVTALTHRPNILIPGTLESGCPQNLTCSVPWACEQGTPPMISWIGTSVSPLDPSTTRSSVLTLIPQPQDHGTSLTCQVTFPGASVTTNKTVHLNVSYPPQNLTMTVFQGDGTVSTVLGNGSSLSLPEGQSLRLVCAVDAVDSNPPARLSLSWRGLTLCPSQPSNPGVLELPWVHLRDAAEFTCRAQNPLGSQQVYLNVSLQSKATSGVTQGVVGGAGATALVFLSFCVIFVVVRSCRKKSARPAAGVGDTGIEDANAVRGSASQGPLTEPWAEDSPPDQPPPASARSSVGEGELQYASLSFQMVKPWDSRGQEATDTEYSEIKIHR

## Cc1ccc(CNC(=O)CN2C=Nc3ccccc3S2(=O)=O)s1
[1]
  Percent Effect: -3.17%
[2]
  Percent Effect: 21.1%
[3]
  Percent Effect: -5.67%
[4]
  Percent Effect: -1.55%
Trypanosoma cruzi
  Percent Effect: 6.07%
[5]
  Percent Effect: -0.36%
[6]
  Percent Effect: 3.98%
Homo sapiens
  Percent Effect: 9.85%
[7]
  Percent Effect: 10.3%
[8]
  Percent Effect: 23.5%
[9]
  Percent Effect: -6.54%

## O=C(COCc1nc(-c2ccncc2)no1)N1CCCC1
[1]
  Percent Effect: -2.71%
[2]
  Percent Effect: 10.4%
[3]
  Percent Effect: 5.42%
[4]
  Percent Effect: 6.86%
Trypanosoma cruzi
  Percent Effect: 4.42%
[5]
  Percent Effect: -110%
[6]
  Percent Effect: 7.32%
Homo sapiens
  Percent Effect: -13.8%
[7]
  Percent Effect: 5.38%
[8]
  Percent Effect: 13.6%
[9]
  Percent Effect: -4.16%

## O=C(COc1coc(CN2CCCC2)cc1=O)NCc1ccccc1Cl
[1]
  Percent Effect: -2.51%
[2]
  Percent Effect: 1.33%
[3]
  Percent Effect: 5.09%
[4]
  Percent Effect: 5.58%
Trypanosoma cruzi
  Percent Effect: 0.393%
[5]
  Percent Effect: -1.94%
[6]
  Percent Effect: 7.02%
Homo sapiens
  Percent Effect: -13.6%
[7]
  Percent Effect: 6.35%
[8]
  Percent Effect: 10.3%
[9]
  Percent Effect: 0.789%

## COCC1CN(C(=O)c2cccn2C)Cc2nccn2C1 (centres undefined)
[1]
  Percent Effect: -0.683%
[2]
  Percent Effect: 10.7%
[3]
  Percent Effect: 12.7%
[4]
  Percent Effect: -7.24%
Trypanosoma cruzi
  Percent Effect: -5.32%
[5]
  Percent Effect: 1.63%
[6]
  Percent Effect: 13.8%
Homo sapiens
  Percent Effect: 10.6%
[7]
  Percent Effect: 2.13%
[8]
  Percent Effect: 11.5%
[9]
  Percent Effect: -4.6%

## CN(C)C(CNS(=O)(=O)c1ccc(F)cc1F)c1cccn1C (centres undefined)
[1]
  Percent Effect: -6.84%
[2]
  Percent Effect: 8.22%
[3]
  Percent Effect: 2.21%
[4]
  Percent Effect: -1%
Trypanosoma cruzi
  Percent Effect: -4.9%
[5]
  Percent Effect: 2.73%
[6]
  Percent Effect: 10.8%
Homo sapiens
  Percent Effect: 13.6%
[7]
  Percent Effect: 4.3%
[8]
  Percent Effect: 12.5%
[9]
  Percent Effect: -4.19%

## O=C(C1=CCCC1)N1CCC[C@]2(C[C@@H](Oc3ncccc3F)CO2)C1
[1]
  Percent Effect: -0.607%
[2]
  Percent Effect: -5.48%
[3]
  Percent Effect: -7.12%
[4]
  Percent Effect: 6.71%
Trypanosoma cruzi
  Percent Effect: 3.77%
[5]
  Percent Effect: 0.399%
[6]
  Percent Effect: 23.2%
Homo sapiens
  Percent Effect: 23.5%
[7]
  Percent Effect: 5.21%
[8]
  Percent Effect: 13.6%
[9]
  Percent Effect: -3.32%

## CC(C)c1n[nH]c(C2CN(C(=O)C3=COCC3)CCO2)n1 (centres undefined)
[1]
  Percent Effect: -3.67%
[2]
  Percent Effect: 2.63%
[3]
  Percent Effect: 1.65%
[4]
  Percent Effect: 11.9%
Trypanosoma cruzi
  Percent Effect: 0.0934%
[5]
  Percent Effect: 5.4%
[6]
  Percent Effect: -5.33%
Homo sapiens
  Percent Effect: -8.69%
[7]
  Percent Effect: 2.46%
[8]
  Percent Effect: 3.7%
[9]
  Percent Effect: 10.5%

## Cc1nc(Nc2ncccn2)cc(C2CCCN2C2CCOCC2)n1 (centres undefined)
[1]
  Percent Effect: -5.08%
[2]
  Percent Effect: 6.76%
[3]
  Percent Effect: 3.91%
[4]
  Percent Effect: 3.68%
Trypanosoma cruzi
  Percent Effect: 0.593%
[5]
  Percent Effect: -3.48%
[6]
  Percent Effect: -1.72%
Homo sapiens
  Percent Effect: 13.7%
[7]
  Percent Effect: 9.68%
[8]
  Percent Effect: 11.7%
[9]
  Percent Effect: -3.64%

## COCC(=O)N1CCO[C@H]2[C@H](OC)CC[C@@H]21
[1]
  Percent Effect: -6.12%
[2]
  Percent Effect: 5.41%
[3]
  Percent Effect: 1.82%
[4]
  Percent Effect: -0.654%
Trypanosoma cruzi
  Percent Effect: -4.79%
[5]
  Percent Effect: 4.78%
[6]
  Percent Effect: 21.8%
Homo sapiens
  Percent Effect: 9.88%
[7]
  Percent Effect: 1.08%
[8]
  Percent Effect: 5.13%
[9]
  Percent Effect: 1.01%
